# Results from PubChem BioAssay.
# The source made the active and inactive calls.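 The calls were made as follows, unless noted: active = inhibition above 20% together with a positive visual image hit; inconclusive = visual image hit but inhibition not above 20%; inactive = no visual image hit.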
# What was measured:
# [1] = inhibitors of TNFa-induced NFkB p65 translocation, primary screen, imaging, HUVEC, MLSMR starter and 10KST1 sets (AID 438); settings: HUVEC TNFa-induced p65 nuclear translocation; cell count: measured here: nuclei count (cytotoxicity indicator), at 2.08 µM; inhibition: at 2 µM, stronger effect = higher value, 0% TNFa-plus-vehicle, 100% no-TNFa wells;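 also: compound added about 3h40 before a 20 min TNFalpha stimulation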;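 as to inhibition: signal is the nuclear over cytoplasmic p65 intensity ratio per well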
# [2] = reduction of polyQ htt aggregates in cells – imaging, exon1htt(103Q)mCFP cells, high-content imaging, primary screen (AID 483;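 active = visual image review flags a hit and inhibition of aggregation exceeds 20%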;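 also: compound exposure lasted 3 days before fixation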;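 as to nuclei count: percent of the per-plate median nuclei count of sample wells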); settings: exon1htt(103Q)mCFP cell line, aggregate imaging, at 2 µM; inhibition of aggregation: stronger effect = higher value; nuclei count: measured here: cell count, toxicity
# [3] = endothelial E-selectin expression blockers – imaging, HUVEC, immunofluorescence, MLSMR starter and 10KST1 sets, primary screen (AID 487;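 active = visually confirmed hit in the image check and inhibition above 20%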;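 as to inhibition: signal is fraction of cell area covered by stained E-selectin grains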;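 as to nuclei count: 100% = median nuclei count of all wells on the same plate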); settings: HUVEC TNFalpha-induced E-selectin immunofluorescence imaging, at 2 µM; inhibition: stronger effect = higher value; nuclei count: measured here: cell number, toxicity
# [4] = Primary imaging screen for DUSP6 inhibitors that restore phospho-Erk in transfected HeLa cells, chemical complementation (AID 609;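 active = compounds giving at least 50% inhibition in the cell-based MKP-3 phosphatase rescue imaging test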;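 as to inhibition: phospho-Erk level distribution per well compared with pooled transfected vehicle control wells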); settings: HeLa MKP-3 transfected, phospho-Erk imaging KS statistic, at 10 µM, cells stimulated with TPA for 15 min
# [5] = target: Dual specificity protein phosphatase 6 (Homo sapiens) (UniProt Q16828); assay: as above; settings: HeLa MKP-3 transfected, phospho-Erk imaging KS statistic; at 10 µM; stronger effect = higher value; cells stimulated with TPA for 15 min
# Dual specificity protein phosphatase 6 (Homo sapiens), sequence (Q16828 whole entry, looked up): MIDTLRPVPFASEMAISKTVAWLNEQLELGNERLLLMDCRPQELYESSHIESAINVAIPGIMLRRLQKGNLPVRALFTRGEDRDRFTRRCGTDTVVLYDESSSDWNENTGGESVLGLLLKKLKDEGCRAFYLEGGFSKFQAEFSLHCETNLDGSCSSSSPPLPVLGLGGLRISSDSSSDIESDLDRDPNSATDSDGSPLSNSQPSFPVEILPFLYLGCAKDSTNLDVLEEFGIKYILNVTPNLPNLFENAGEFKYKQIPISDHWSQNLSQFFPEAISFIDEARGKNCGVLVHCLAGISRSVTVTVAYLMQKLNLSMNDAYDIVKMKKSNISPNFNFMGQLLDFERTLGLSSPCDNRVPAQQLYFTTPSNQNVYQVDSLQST
# [6] = target: Voltage-gated potassium channel subunit beta-2 (Rattus norvegicus) (UniProt P62483); assay: inhibitors of rat Kvbeta2 reductase activity – biochemical, NADPH fluorescence, primary screen (AID 622;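 active = fluorescence slope higher than the sample average by over 3 SD, cut at about -0.22 in these data, passing the limit was not always enough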;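 also: slope of raw intensity against log time taken from 70 to 1610 s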); settings: recombinant KvBeta, 4-cyanobenzaldehyde reduction, at 10 µM, stronger effect = higher value
# Voltage-gated potassium channel subunit beta-2 (Rattus norvegicus), sequence (P62483 whole entry, looked up): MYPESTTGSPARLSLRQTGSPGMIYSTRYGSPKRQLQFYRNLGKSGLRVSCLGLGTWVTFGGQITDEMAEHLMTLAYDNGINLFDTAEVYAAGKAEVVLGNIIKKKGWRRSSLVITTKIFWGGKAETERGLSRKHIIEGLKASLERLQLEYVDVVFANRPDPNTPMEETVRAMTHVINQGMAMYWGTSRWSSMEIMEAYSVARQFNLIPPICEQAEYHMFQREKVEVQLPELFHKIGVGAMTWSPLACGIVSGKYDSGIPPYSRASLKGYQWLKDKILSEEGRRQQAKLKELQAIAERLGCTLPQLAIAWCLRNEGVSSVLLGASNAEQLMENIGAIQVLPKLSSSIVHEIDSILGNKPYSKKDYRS
# [7] = target: Voltage-gated potassium channel subunit beta-2 (Rattus norvegicus) (UniProt P62483); assay: enhancers of rat Kvbeta2 NADPH turnover – biochemical, NADPH fluorescence, primary screen (AID 623;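 active = NADPH fluorescence slope more negative than the mean of all samples by about 3 SD, 99.7% confidence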;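 also: fluorescence intensity change per second fitted from 20 to 320 s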); settings: Recombinant KvBeta, NADPH fluorescence decrease slope, 10 min; at 10 µM; stronger effect = lower value
# [8] = target: Alpha-2C adrenergic receptor (Homo sapiens) (UniProt P18825); assay: compounds altering alpha2C-coupled GIRK flux – cell-based, HEK293 alpha2C/GIRK1/2, thallium flux, primary screen (AID 624;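 active = fluorescence slope after compound addition differing from the mean of all screened samples at 99.7% confidence, in either direction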;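 also: slope of fluorescence ratio to pre-addition baseline per second over 15 to 24 s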); settings: thallium flux BTC fluorescence, at 10 µM, actives lie on both sides
# Alpha-2C adrenergic receptor (Homo sapiens), sequence (P18825 whole entry, looked up): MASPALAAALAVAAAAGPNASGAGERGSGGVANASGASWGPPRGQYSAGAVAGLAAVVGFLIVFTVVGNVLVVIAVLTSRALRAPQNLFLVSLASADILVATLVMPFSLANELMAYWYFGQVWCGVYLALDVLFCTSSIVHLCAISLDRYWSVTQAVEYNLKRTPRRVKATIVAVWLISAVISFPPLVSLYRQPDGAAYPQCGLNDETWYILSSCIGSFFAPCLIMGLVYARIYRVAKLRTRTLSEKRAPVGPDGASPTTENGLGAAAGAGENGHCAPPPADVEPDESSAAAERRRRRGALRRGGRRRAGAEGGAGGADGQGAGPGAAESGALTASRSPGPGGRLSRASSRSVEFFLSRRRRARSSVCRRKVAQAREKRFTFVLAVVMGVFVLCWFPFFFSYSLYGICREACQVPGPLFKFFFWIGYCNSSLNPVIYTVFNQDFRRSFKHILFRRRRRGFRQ
# [9] = inhibitors of larval lipid processing in zebrafish, primary screen, whole organism, PED6 fluorescence, gall bladder and intestine (AID 686;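 active = a full or partial loss of lipid-probe fluorescence in the fish gall bladder, intestine or both, judged by eye; inactive = no fluorescence loss, or compound toxic to the fish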;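 also: larvae 5 to 7 days old with five fish per well; signal comes from phospholipase A2 cleavage of quenched PED6 carried via bile; overnight exposure to compound and PED6 before scoring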); settings: Zebrafish larvae PED6 lipid processing, fluorescence scoring; screened at 20 µM (by protocol)
# [10] = loss of swimming-algae plug formation – whole organism, Chlamydomonas reinhardtii, WT vs cilia-less mutant, absorbance, 96-well, primary screen (AID 463189;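 active = inhibition at or above 50% relative to wild type and mutant plate controls; inactive = inhibition below 50%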;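 also: 0% = wild type cc124 cells in DMSO and 100% = ciliumless bld1 mutant cells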); settings: Chlamydomonas reinhardtii gravitaxis, OD600 absorbance, 2 days; at 10 µM; stronger effect = higher value
# [11] = blockers of RIG-like receptor reporter activation – cell-based, Sendai virus stimulus, luciferase, 10K MLSCN set, TLR/RLR signaling modifier project, primary screen (AID 602276;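 active = inhibition at or above 50% at 10 µM; inactive = inhibition below 50%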;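 also: firefly luciferase from ISG56 promoter only with Renilla not read in this screen; 0% = Sendai virus plus DMSO and 100% = medium plus DMSO without virus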); settings: HEK293 RL24 IRF3 luciferase reporter, at 10 µM, stronger effect = higher value
# [12] = TLR3 IRF3 reporter activation blockers – cell-based, poly I:C stimulus, luciferase, 10K MLSCN set, primary screen (AID 602277;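 active = inhibition of the reporter signal at or above 50%; inactive = inhibition below 50%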); settings: HEK293-TLR3 RL24 IRF3 luciferase reporter, at 10 µM, stronger effect = higher value
# [13] = measured here: cell density z-score
# [14] = measured here: nuclear c-Myc green intensity z-score
# [15] = measured here: nuclear pErk red intensity z-score, stronger effect = higher value
Compound,cell count [1],inhibition [1],inhibition of aggregation [2],nuclei count [2] [%],inhibition [3],nuclei count [3] [%],"z-score [4, 13]","z-score [4, 14]","z-score [4, 15]",inhibition [5],fluorescence slope [6],NADPH fluorescence slope [7],slope [8],outcome [9],inhibition [10],inhibition [11],inhibition [12]
CC(=O)OCC(=O)[C@@]1(O)CC[C@H]2[C@@H]3CCC4=CC(=O)CC[C@]4(C)[C@H]3[C@@H](O)C[C@@]21C,652,2.9% (inactive),-9.2% (inactive),82.8,-99.5% (inactive),121,-2.38,1.32,1.76,10.2% (inactive),-0.454 (inactive),-5.2e-05 (inactive),0.00445 (inactive),inactive,17.2% (inactive),2.51% (inactive),28.7% (inactive)
CCOC(=O)C1CSc2[nH]c(=O)sc2C1c1ccccc1 (stereo not given),537,-1.3% (inactive),-4% (inactive),126,-19.3% (inactive),144,0.417,-0.0363,0.692,-1.12% (inactive),-0.378 (inactive),-6.9e-05 (inactive),0.00596 (inactive),inactive,-4.31% (inactive),5.91% (inactive),99.1% (active)
COc1cc([C@@H]2[C@H]3CN(C)CC=C3C(C#N)=C(N)C2(C#N)C#N)cc2c1OCO2,394,-2.2% (inactive),31.8% (inactive),111,-39.2% (inactive),109,0.739,-0.834,0.31,57.9% (inactive),-0.309 (inactive),9.9e-07 (inactive),0.00454 (inactive),inactive,38% (inactive),4.57% (inactive),19.8% (inactive)
CN(C(=O)C(Cl)Cl)c1ccc(OC(=O)c2ccco2)cc1,579,-1.8% (inactive),-17.3% (inactive),101,-123% (inactive),112,0.253,-0.205,-0.332,15.3% (inactive),-0.508 (inactive),-6.7e-05 (inactive),0.00492 (inactive),inactive,-2.16% (inactive),21.3% (inactive),44.8% (inactive)
CC(O)Cn1cnc2c1c(=O)n(C)c(=O)n2C (stereo not given),541,-7% (inactive),11.8% (inactive),99.1,-13.1% (inactive),128,1.09,-0.569,-0.416,15.3% (inactive),-0.45 (inactive),-7.7e-05 (inactive),0.00504 (inactive),inactive,23.2% (inactive),12% (inactive),29.4% (inactive)
CC1=NN(c2ccccc2)C(=O)C1,619,-5.9% (inactive),2.5% (inactive),98,-82.4% (inactive),130,0.599,-0.649,1.01,9.37% (inactive),-0.432 (inactive),5.3e-06 (inactive),0.00466 (inactive),inactive,11.5% (inactive),-68.4% (inactive),52% (active)
C=CCSc1nnc2n(-c3ccccc3OC)c(=O)c3c4c(sc3n12)CCC4,578,-5.9% (inactive),15.1% (inactive),59.7,-27% (inactive),126,0.876,-0.888,-0.633,7.73% (inactive),-0.339 (inactive),-1.1e-06 (inactive),0.00538 (inactive),inactive,43.3% (inactive),1.81% (inactive),0.316% (inactive)
O=C(CSc1nnc(-c2ccco2)c(-c2ccco2)n1)Nc1ccccc1,582,-9.5% (inactive),-9.2% (inactive),100,-30.7% (inactive),123,0.318,-1.08,1.26,1.6e-07% (inactive),-0.358 (inactive),-1.6e-05 (inactive),0.00359 (inactive),inactive,17.3% (inactive),-13.8% (inactive),6.55% (inactive)
Cc1cn([C@H]2C[C@H](N=[N+]=[N-])[C@@H](CO)O2)c(=O)[nH]c1=O,663,-4% (inactive),1.9% (inactive),102,-133% (inactive),128,-0.406,-0.912,2.26,-6.41% (inactive),-0.476 (inactive),3.5e-07 (inactive),0.00535 (inactive),inactive,-6.84% (inactive),17.8% (inactive),37% (inactive)
O=C(O)Cc1cc(I)c(Oc2ccc(O)c(I)c2)c(I)c1,625,3.9% (inactive),12.4% (inactive),103,-92% (inactive),123,0.485,-0.133,0.686,8% (inactive),-0.541 (inactive),-4.1e-05 (inactive),0.00612 (inactive),inactive,22% (inactive),-15.1% (inactive),-273% (inactive)
N=c1ncn(CC(O)CN2CCOCC2)c2nc(N3CCOCC3)[nH]c12 (stereo not given),536,-23.6% (inactive),20.3% (inactive),88.8,-90.1% (inactive),124,0.636,-1.17,0.315,17.3% (inactive),-0.517 (inactive),-2.5e-05 (inactive),0.00808 (inactive),inactive,17.5% (inactive),-19.8% (inactive),-9.49% (inactive)
CCCC(CCC)C(=O)OC1C[C@H]2CC[C@@H](C1)[N+]2(C)C (stereo not given in full),587,-4.2% (inactive),35.6% (inactive),88.1,-72.6% (inactive),132,0.0581,0.732,-0.0735,9.37% (inactive),-0.488 (inactive),-5e-05 (inactive),0.0052 (inactive),inactive,17.7% (inactive),18.2% (inactive),42.2% (inactive)
CCOC(=O)CSc1nc(N)c2c3c(sc2n1)CCCC3,682,-4.4% (inactive),-8.1% (inactive),97.3,5.9% (inactive),146,-0.0379,1.11,-0.851,-3.95% (inactive),-0.363 (inactive),-5.9e-05 (inactive),0.0064 (inactive),inactive,-8.25% (inactive),12.5% (inactive),4.94% (inactive)
C=C1[C@@H](C)C2[C@H](Cc3ccccc3)NC(=O)[C@]23OC(=O)CC[C@H](O)CCC[C@H](C)C/C=C/[C@H]3[C@@H]1O (stereo not given in full),573,-22.6% (inactive),25.7% (inactive),42.3,-47.4% (inactive),104,-1.85,0.937,1.72,5.42% (inactive),-0.464 (inactive),-6.3e-05 (inactive),0.00486 (inactive),inactive,-3.13% (inactive),7.56% (inactive),45.8% (inactive)
CC(C)CCNC(=O)[C@H](CC(C)C)NC(=O)[C@H]1O[C@@H]1C(=O)O,625,-6.9% (inactive),11.7% (inactive),98.3,-39.7% (inactive),134,0.0708,0.541,0.76,9.37% (inactive),-0.496 (inactive),-1.1e-05 (inactive),0.00458 (inactive),inactive,10.6% (inactive),10.1% (inactive),34.8% (inactive)
CC(=O)Nc1ccccc1O,675,0.8% (inactive),14.1% (inactive),106,-84.6% (inactive),121,-0.0756,0.873,-0.0939,7.39% (inactive),-0.439 (inactive),-5.7e-05 (inactive),0.00449 (inactive),inactive,-2.47% (inactive),13.6% (inactive),37.8% (inactive)
CCC[C@@H]1C[C@@H](C(=O)N[C@H]([C@@H](C)O)[C@H]2O[C@H](SC)[C@H](O)[C@@H](O)C2O)N(C)C1 (stereo not given in full),619,-4.3% (inactive),2.3% (inactive),101,-57.7% (inactive),123,-0.311,-0.277,0.417,8% (inactive),-0.465 (inactive),2.2e-06 (inactive),0.0059 (inactive),inactive,35.8% (inactive),19.5% (inactive),27.3% (inactive)
CCN(CC)CCCC1(CN)OCCc2ccccc21 (stereo not given),475,-12.9% (inactive),-31.3% (inactive),86.5,-55.8% (inactive),104,1.04,0.0892,-0.524,17% (inactive),-0.378 (inactive),-6.2e-06 (inactive),0.00288 (inactive),inactive,24.5% (inactive),5.61% (inactive),50.5% (active)
CC(NCCC(c1ccccc1)c1ccccc1)c1ccccc1 (stereo not given),619,-0.2% (inactive),22.8% (inactive),104,-24.4% (inactive),113,1.32,-0.571,-1.03,13.3% (inactive),-0.492 (inactive),-8.5e-06 (inactive),0.00284 (inactive),inactive,59.1% (active),28.7% (inactive),22.8% (inactive)
COc1ccc(NC(=O)CSC2=C(C#N)C(c3ccco3)C3=C(CCCC3=O)N2)c(OC)c1 (stereo not given),429,1.6% (inactive),-5.2% (inactive),95.8,-47.9% (inactive),104,-1.49,0.542,0.619,13.4% (inactive),-0.456 (inactive),-9.4e-06 (inactive),0.00706 (inactive),inactive,26.6% (inactive),17.5% (inactive),18.8% (inactive)
